Screens deposited in PubChem by National Center for Advancing Translational Sciences (NCATS).
FBPA coupling cs = qHTS Assay for Inhibitors of Fructose-1,6-bisphosphate Aldolase from Giardia Lamblia: Coupling assay counterscreen; activity change, negative = inhibition, % at 58.2 µM, hits read low; coupling enzyme system counterscreen, AmpLite Red fluorescence; 0.67% of 290,000 active; in the data active = activity change below about -30%
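Final compound at 57.5 uM, incubated 10 min at RT with coupling enzyme reagent (glyceraldehyde-3-phosphate), then 20 min with substrate and AmpLite Red detection. Fluorescence read at 525/598 nm; tests interference with the coupling assay, not aldolase inhibition.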
Tau ThT inhib = qHTS for Inhibitors of Tau Fibril Formation, Thioflavin T Binding; Microtubule-associated protein tau (Homo sapiens), P10636; recombinant tau K18 P301L, heparin-induced fibrillization, ThT fluorescence; Potency, µM (top dose mostly 57.4 µM), inactives show at the highest dose activity, negative = inhibition, hits mostly inhibitors; 2.1% of 270,000 active; AID 1460, 2008; also: potency is read from the fitted curve at half-maximal effect; nearly all actives have a fitted effect of over 55% in size
Target sequence (P10636 561-689 P618L limits assumed): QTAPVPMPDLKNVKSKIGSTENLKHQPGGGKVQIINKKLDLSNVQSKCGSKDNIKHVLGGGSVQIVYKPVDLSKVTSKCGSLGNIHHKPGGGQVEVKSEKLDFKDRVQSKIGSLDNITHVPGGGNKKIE
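Using a mix of unlabeled (15 uM) and Alexa 594-labeled (0.24 uM) tau K18 P301L, heparin-triggered fibrillization over 6 hr at 37 C was scored by ThT fluorescence.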
Tau fluor counter = Counterscreen qHTS for Inhibitors of Tau Fibril Formation, Fluorescence Polarization; Potency, µM (highest dose often 57.7 µM), for the others: top-dose activity change, negative = decrease; tau K18 P301L Alexa594 fluorescence, heparin fibrillization; 0.93% of 280,000 active; also: potency is read from the fitted curve at half-maximal effect; nearly all actives have a fitted effect of over 55% in size
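Human tau K18 P301L (15 uM unlabeled, 0.24 uM Alexa 594-labeled) in 100 mM sodium acetate pH 7 with 20 uM heparin, 6 hr at 37 C. ThT 30 uM added, 1 hr ambient; Alexa 594 FP and total fluorescence read at 555/632 nm.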
USP1-UAF1 inh = Inhibitors of USP1/UAF1: Primary Screen | Ubiquitin carboxyl-terminal hydrolase 1 (Homo sapiens), O94782 | recombinant USP1/UAF1, Ub-Rhodamine cleavage fluorescence | Potency, µM (top dose mostly 57.1 µM), without a hit: top-dose activity change, negative = inhibition, most hits filed as inhibitors | 0.23% of 390,000 active | AID 743255, 2014; also: potency is read from the fitted curve at half-maximal effect; nearly all actives have a fitted effect of over 60% in size
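In this screen, compounds sit with the deubiquitinase complex (1nM) for 15 min at room temperature before Ub-Rho is added at 150nM final. Fluorescence rise is then followed for 6 reads every 60 seconds.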
Tau fibril FP = qHTS for Inhibitors of Tau Fibril Formation, Fluorescence Polarization. K18 P301L tau heparin fibrillization, Alexa594 FP, 6 h. Potency, µM (highest dose often 57.7 µM), inactives show at the top dose activity, negative = inhibition, hits mostly inhibitors. 0.39% of 280,000 active; also: potency is read from the fitted curve at half-maximal effect; nearly all actives have a fitted effect of over 55% in size
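K18 P301L tau (15 uM unlabeled/0.24 uM Alexa 594-labeled, final) + compound + heparin 20 uM final; 100 mM NaOAc pH 7; 6 hr 37 C; ThT 30 uM final added, 1 hr RT; FP ex 555/em 632 nm.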
An asterisk follows results filed as active; ? = inconclusive; . = no result given; [ ] = remark or other dose. This is a sample that favours compounds with a hit; in the whole collection about 2.3% have one here. Unless noted, calls follow the shape of the dose curve; as a rule, active = well fitted curve in the direction sought with a large enough effect; inconclusive = small, poorly fitted or top-dose-only effect, or another doubt; inactive = no such curve, though single readings can be large; an effect the other way counts as inactive or inconclusive. % is scaled to controls: 0 for no effect and ±100 for the full control effect.

SMILES | FBPA coupling cs | Tau ThT inhib | Tau fluor counter | USP1-UAF1 inh | Tau fibril FP
CC(/C=C/C=C/c1ccccc1)=N\NC(=O)c1cccnc1 | 1 | ? | -6% | 11% | -1%
CC1=C(c2ccc(C)cc2)S(=O)(=O)NC1=NCCCN1CCN(c2ccccc2F)CC1 | . | 5% | -2% | 17% | -6%
C=CCc1cccc(CNc2nc3ccccc3n2CC)c1O | 6 | -17% | 18µM*[quencher] | -13% | 14%
O=C1C2=C(S[C@@H]3O[C@H](CO)[C@@H](O)[C@H](O)[C@H]3O2)C(=O)c2ccccc21 | -40* | ? | -15% | . | ?
CCc1ccc(NC(=O)Cn2c(=O)n(CCCCC(=O)NCc3ccccc3Cl)c(=O)c3ccccc32)cc1 | . | -10% | ? | -19% | -16%
C=CC1=C(C)/C(=C/c2[nH]c(Cc3[nH]c(/C=C4\NC(=O)C(C)=C4C=C)c(C)c3CCC(=O)O)c(CCC(=O)O)c2C)NC1=O | -16 | 10µM* | ? | . | ?
Cc1ccc(C)c(N=Cc2ccc(-c3ccc([N+](=O)[O-])cc3)o2)c1 | -7 | -18% | ? | -7% | 14%
CCCN(Cc1ccc(N(CC)CC)cc1)CC1CC1 | 1 | -7% | -4% | -3% | 1%
Cc1cc(N2CCN(C)CC2)nc2ccc(NC(=O)CCC3CCCC3)cc12 | 2 | . | . | -4% | .
CCOC(=O)C1(C)/C(=N/Nc2ccccc2)C(=O)C(=O)N1c1ccccc1 (centres undefined) | 2 | 18µM* | -28% | -8% | -7%
CCc1c(CN2CCN(c3cccc(C)c3C)CC2)csc1C | . | -14% | -12% | -22% | 1%
COc1ccc(C(=O)N2CCC[C@@]3(CCN(C(=O)Nc4cccc(C#N)c4)C3)C2)cc1 | 4 | . | . | . | .
CC(C)C[C@@H](CNCC(=O)[C@H](C)NC(=O)c1[nH]cnc1C(=O)N[C@@H](C)CN)NC(=O)c1nc[nH]c1C(=O)N[C@@H](C)C(=O)O | . | . | . | -24% | .
Cc1ncsc1C(=O)N1N=C2/C(=C/c3ccc(N4CCOCC4)cc3)CCCC2C1c1ccc(N2CCOCC2)cc1 (centres undefined) | -1 | 14µM* | -22% | -27% | 5%
O=C(CSc1n[nH]c(=O)[nH]c1=O)Nc1ccc2c(c1)C(=O)c1ccccc1C2=O | 13 | 10µM* | 13µM*[quencher] | ? | 15%
Cc1ccc(N=N/C(=C\O)C(=O)c2ccc(Cl)cc2)cc1 | 0 | 28µM* | -20% | -16% | 0%
CCC(=O)NCCc1c[nH]c2ccccc12 | 0 | -6% | -3% | -9% | -4%
CC(=O)c1cc(NC(=O)c2ccc(C)cc2)c(=O)oc1/C=C/N(C)C | 0 | ? | -22% | -18% | 11%
COc1ccc(N2CCC(CNC(=O)Nc3cccc(OC)c3)C2)cc1 (centres undefined) | 0 | ? | 16µM*[quencher] | -4% | 14%
O=C(Nc1ccc(Cl)c(Cl)c1)Nc1ccc(Br)cc1F | -3 | ? | ? | -23% | 7.1µM*
O=C(N/N=C/c1ccc([N+](=O)[O-])cc1)c1cccs1 | 1 | ? | ? | -11% | 12%
O=C(N/N=C/c1ccc(-c2ccc([N+](=O)[O-])cc2)o1)[C@H]1C[C@@H]1c1ccccc1 | -10 | ? | ? | -16% | 6%
CSc1cccc(N=C2C(=O)Nc3ccccc32)c1 | -1 | . | . | -4% | .
O=C(Nc1ccc(N2CCN(C(=O)c3ccccc3)CC2)cc1)c1ccc([N+](=O)[O-])o1 | -10 | 4.5µM* | ? | -13% | 4%
Cc1ccccc1Cn1nnc2c(=O)[nH]c(C3CCN(C(=O)c4ccccc4)CC3)nc21 | . | 2% | 1% | -8% | -2%
SMILES | FBPA coupling cs | Tau ThT inhib | Tau fluor counter | USP1-UAF1 inh | Tau fibril FP
CCN(Cc1ccccc1)S(=O)(=O)c1ccc2[nH]c3c(c2c1)CCCCC3 | . | 0% | 7.9µM*[quencher] | ? | 2%
Cc1ccc(NC(=O)CSc2nc3ccc(NC(=O)c4cccs4)cc3s2)c(C)c1 | . | -10% | ? | -1% | 18µM*
Cc1cccc2cc(C(c3nnnn3CC3CCCO3)N3CCc4ccccc4C3)c(=O)[nH]c12 (centres undefined) | -44* | ? | -1% | ? | -4%
CC(=O)Nc1nc(-c2ccc(-c3ccccc3)cc2)cs1 | . | . | . | -6% | .
NC(=O)C1CCN(C(=O)c2ccc(-c3ccccc3Cl)o2)CC1 | . | . | . | -19% | .
COc1ccc(NC(=O)/C(Cl)=C(/Cl)S(=O)(=O)Cc2ccccc2)cn1 | 0 | 7.1µM* | -24% | ? | ?
C[C@H](CO)N1C[C@H](C)[C@@H](CN(C)S(=O)(=O)c2ccc(C#N)cc2)OCc2cnnn2CCCC1=O | . | . | . | -9% | .
CC(=O)c1ccc(NC(=O)C2CC(=O)N(Cc3ccccc3)C2)cc1 (centres undefined) | 2 | 8.9µM* | -17% | -4% | -1%
COc1cc(/C=C2\SC(=O)N(c3ccccc3Cl)C2=O)cc([N+](=O)[O-])c1O | -2 | 4µM* | 16µM*[quencher] | -20% | -11%
COc1ccccc1CNC(=O)c1cnn(-c2ccc(F)cc2F)c1C1CCN(C(=O)OC(C)(C)C)CC1 | . | -2% | -4% | -16% | 4%
Cc1[nH]c2ccccc2c1/C=C/c1nc2ccccc2c(=O)n1CCO | 2 | ? | 10µM*[quencher] | 75% | 17%
O=C(N/N=C/c1ccncc1)c1ccccn1 | 0 | . | . | -18% | .
C/C(C/C(C)=C1/SC(=S)NC1=O)=C1\SC(=S)NC1=O | 11 | 16µM* | -25% | ? | -1%
Oc1ccc(N=Nc2c(O)ccc3ccccc23)cc1 | -11 | 2.5µM* | 11µM*[quencher] | -14% | ?
Cc1cccc(-c2nc(CCNC(=O)c3ccccc3Br)cs2)c1 | . | -13% | -12% | -10% | 4%
CC[n+]1c(/C=C/C=C/N(C(C)=O)c2ccccc2)sc2ccccc21 | -6 | 11µM* | 8.9µM*[fluorescent] | 32µM* | ?
N#Cc1sc2nc(N3CCCCC3)c3c(c2c1N)CCCC3 | 0 | ? | 16µM*[quencher] | -22% | 10%
CC(=O)N1CCN(c2ccc(NC(=O)c3ccc(C(C)(C)C)cc3)cc2)CC1 | 0 | 3.5µM* | ? | -7% | 1%
